Assay outcomes (PubChem BioAssay)
In the library only some 1.9% were active in any assay of this set; here they are far more common.
IEC-6 tox: cytotoxicity in IEC-6 intestinal epithelial cells, primary screen, cytotoxicity control for KLF5 inhibitor project, cell-based, luminescence | AID 1825, 2009 | actives 0.78% (n = 290,000) | IEC-6 cytotoxicity, luminescence viability | inhibition, % at 5 µM;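 further: 0% = plate median of test compound wells and 100% = cytotoxic reference compound wells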
BaF3 parental: parental Ba/F3 cell viability inhibition, counter-screen for JAK2V617F inhibitor project, murine pro-B, CellTiter-Glo luminescence; CellTiter-Glo ATP luminescence; inhibition, % at 5.6 µM; actives 1.1% (n = 220,000);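 active means inhibition above a per-campaign cutoff, the mean inhibition of all tested compounds plus 3 SD, cut at about 27% in these data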;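 further: 0% = DMSO wells and 100% = JAK Inhibitor I control wells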
APP 5UTR inh: inhibitors of APP translation via 5'UTR reporter, primary screen, APP 5'UTR luciferase, SH-SY5Y cells; SH-SY5Y APP 5'UTR-luciferase reporter, luminescence; inhibition, % at 2 µM; actives 0.82% (n = 190,000); AID 1285, 2008;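 active means inhibition above a set limit, derived from the sample mean plus 3 SD, cut at about 45% in these data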
KLF5 inhibitor: KLF5 expression inhibitors, primary screen, DLD-1 cells, luminescence. inhibition, % at 5 µM. AID 1700, 2009. actives 0.23% (n = 290,000). DLD-1 KLF5 promoter-luciferase reporter;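 active means inhibition above a per-plate limit of that plate's mean compound inhibition plus 3 SD, cut at about 60% in these data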;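 further: 0% = DMSO wells and 100% = LY294002 at 200 µM; higher means less KLF5 promoter-driven luciferase light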
Ba/F3 V617F tox: reduced viability of JAK2V617F-dependent Ba/F3 cells, primary screen, JAK2V617F inhibitor project, cell-based, Ba/F3 EpoR-JAK2V617F, luminescence; actives 1.1% (n = 220,000); ATP luminescence; AID 1446, 2008; inhibition, % at 5.6 µM;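 active means inhibition above the campaign mean plus 3 SD over all tested compounds, cut at about 24% in these data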;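 further: cytokine-independent growth of Ba/F3 cells driven by EpoR plus mutant JAK2; 0% = DMSO-treated cells and 100% = JAK inhibitor I control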
IEC-6 tox confirm: cytotoxic compounds in IEC-6 epithelial cells, confirmation, cytotoxicity control, cell-based, luminescence. IEC-6 rat intestinal epithelial viability. shares compounds with IEC-6 tox. actives 63% (n = 1,900). AID 1907, 2009. inhibition, % at 5 µM;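 further: 0% = vehicle and 100% = reference cytotoxic drug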
* hit, by the source's call. Unless noted, no stated cut-off is given here; in the data, active means inhibition above about 22%; inactive means the rest.

Screening CC(C)C(=O)Nc1c2c(nc3c1CCC3)CCCC2 returned IEC-6 tox 0.4, BaF3 parental 10.1, APP 5UTR inh 11.5, KLF5 inhibitor -27.9 and Ba/F3 V617F tox 1.0.
For CCOc1ccc(NC(=O)c2cccc3ccccc23)cc1 the results were IEC-6 tox 22.5*, KLF5 inhibitor -17.4 and IEC-6 tox confirm 13.9.
Screening NNC(=O)c1ccc(S(=O)(=O)N2CCc3ccccc32)cc1 returned IEC-6 tox 8.9 and KLF5 inhibitor -37.0.
`CN1CCN(c2ccc(NC(=O)c3ccc([N+](=O)[O-])o3)cc2Cl)CC1` gave IEC-6 tox 90.2*, KLF5 inhibitor -13.8 and IEC-6 tox confirm 28.8*.
For COCc1c(C(=O)N2CCN(c3ccc(C(F)(F)F)cn3)CC2)oc2ccccc12 the results were IEC-6 tox 4.7, BaF3 parental -1.1, APP 5UTR inh -14.0, KLF5 inhibitor 6.2 and Ba/F3 V617F tox -2.1.
Screening CC(Sc1nnc(CC(=O)Nc2ccccc2F)n1C)C(=O)Nc1nccs1 (stereo unspecified) returned IEC-6 tox 1.7 and KLF5 inhibitor 20.5.
For COc1ccccc1C(=O)Nc1nnc(CCc2ccccc2)s1 the results were IEC-6 tox 44.2*, KLF5 inhibitor 14.7 and IEC-6 tox confirm 56.0*.
`COc1ccc(NC(=O)c2cccc(N3C(=O)C4C5C=CC(C6CC56)C4C3=O)c2)cc1` (stereo unspecified) gave IEC-6 tox -4.3 and KLF5 inhibitor -20.9.
COc1ccc(S(=O)(=O)N2CC(C(=O)O)Oc3ccccc32)cc1 (stereo unspecified) was read as IEC-6 tox -9.8 and KLF5 inhibitor -57.7.
Cn1c(=O)c2nc(NCc3ccccc3)cnc2n(C)c1=O was read as IEC-6 tox -4.3, BaF3 parental 3.9, APP 5UTR inh -7.4, KLF5 inhibitor -11.8 and Ba/F3 V617F tox -4.3.
`Cc1ccc(S(=O)(=O)c2ncccc2[N+](=O)[O-])cc1` gave IEC-6 tox 100.6*, KLF5 inhibitor 25.0 and IEC-6 tox confirm 1.8.
COc1cccc(NC(=O)c2ccc(-c3ccccc3[N+](=O)[O-])o2)c1 was read as IEC-6 tox 4.8, BaF3 parental -3.3, APP 5UTR inh -13.1, KLF5 inhibitor 6.5 and Ba/F3 V617F tox -4.3.
`CCOC(=O)N=Nc1c2ccccc2c2nc3no[nH]c3nc12` gave IEC-6 tox 100.5*, BaF3 parental 14.2, APP 5UTR inh 93.8*, KLF5 inhibitor 1.4, Ba/F3 V617F tox 3.6 and IEC-6 tox confirm 102.1*.
`CCOC(=O)C1(CCc2ccccc2)CCN(C(=O)c2ccoc2)CC1` gave IEC-6 tox -2.1, BaF3 parental 3.2, APP 5UTR inh -1.4, KLF5 inhibitor -11.5 and Ba/F3 V617F tox 5.5.
`Cc1ccccc1CS(=O)(=O)c1ncc(Cl)c(C(=O)Nc2ccc(F)cc2)n1` gave IEC-6 tox 60.7*, KLF5 inhibitor 9.2 and IEC-6 tox confirm 9.7.
`COc1ccc2[nH]c(-c3cccc(F)c3)cc(=O)c2c1` gave IEC-6 tox 74.6*, BaF3 parental 73.8*, APP 5UTR inh 92.9*, KLF5 inhibitor 60.4, Ba/F3 V617F tox 76.1* and IEC-6 tox confirm 59.7*.
Cc1c(C(=O)OCC2CCCO2)[nH]c2c1C(=O)CC(c1ccco1)C2 (stereo unspecified) was read as IEC-6 tox 37.7*, BaF3 parental 4.3, APP 5UTR inh 33.0, KLF5 inhibitor -14.0, Ba/F3 V617F tox 11.1 and IEC-6 tox confirm 46.6*.
Cc1ccc(OCCSc2ncnc3nc[nH]c23)cc1 was read as IEC-6 tox -0.2, BaF3 parental 6.6, APP 5UTR inh -99.6, KLF5 inhibitor -106.9 and Ba/F3 V617F tox 0.6.
Screening Cc1ccc(S(=O)(=O)Oc2ccccc2/C=N/N=C(N)N)cc1 returned IEC-6 tox 1.7, BaF3 parental 4.0, APP 5UTR inh 20.5, KLF5 inhibitor 2.6 and Ba/F3 V617F tox 2.2.
Screening COc1ccc(OC)c(S(=O)(=O)N2CCC(C(=O)N3CCCCCC3)CC2)c1 returned IEC-6 tox 1.2 and KLF5 inhibitor 7.0.
Screening O=C(NC1CC2CCCC(C1)N2Cc1ccccc1)c1ccc([N+](=O)[O-])cc1 (stereo unspecified) returned IEC-6 tox -5.3 and KLF5 inhibitor -15.2.
For CCCn1c(CN2CCN(C(=O)OCC)CC2)nc2cc(NC(=O)CC)ccc21 the results were IEC-6 tox 52.7*, KLF5 inhibitor 61.3 and IEC-6 tox confirm 24.0*.
`CCOc1ccc(-n2c(-c3ccc(Br)cc3)c[n+]3c2CCCCC3)cc1` gave IEC-6 tox 28.8*, BaF3 parental 79.2*, APP 5UTR inh 0.8, KLF5 inhibitor 21.5, Ba/F3 V617F tox 96.0* and IEC-6 tox confirm 21.1.
`CS(=O)(=O)/C(C#N)=C\c1cnc(S(=O)(=O)c2ccccc2)s1` gave IEC-6 tox 35.6*, KLF5 inhibitor -21.1 and IEC-6 tox confirm 9.3.
For Cc1cc2nc(C3CCN(Cc4nnnn4Cc4cccs4)CC3)[nH]c2cc1C the results were IEC-6 tox 46.3*, BaF3 parental 6.8, APP 5UTR inh 3.6, KLF5 inhibitor -11.5, Ba/F3 V617F tox 1.7 and IEC-6 tox confirm 34.4*.
`Cc1ccc2c(c1)c1ccc3c(c1n2C)C(=O)C=CC3=O` gave IEC-6 tox 4.4, BaF3 parental 1.1, KLF5 inhibitor -10.4 and Ba/F3 V617F tox 1.1.
For COc1ccc(C(NC(C)=O)c2cc(Cl)c3cccnc3c2O)cc1 (stereo unspecified) the results were IEC-6 tox 54.0*, KLF5 inhibitor 75.3* and IEC-6 tox confirm 56.3*.
`CCn1c(=O)c(=O)n(CC)c2cc(S(=O)(=O)Nc3cc(C)ccc3C)ccc21` gave IEC-6 tox -3.5 and KLF5 inhibitor -5.0.
Screening O=C(O)CC(CC(=O)Nc1ccc(-n2ccc(C(F)(F)F)n2)cc1)c1ccccc1 (stereo unspecified) returned IEC-6 tox 9.3, BaF3 parental -0.1, KLF5 inhibitor -13.7 and Ba/F3 V617F tox 1.9.
Screening CC(C)CC(=O)NCCCCc1ccccc1 returned IEC-6 tox 22.0*, BaF3 parental 5.7, APP 5UTR inh -21.8, KLF5 inhibitor -36.1, Ba/F3 V617F tox 3.4 and IEC-6 tox confirm 6.2.
COc1ccc(CNC(=O)C/C(C)=N/NC(=O)c2ccc(OC)cc2OC)cc1 was read as IEC-6 tox 3.8 and KLF5 inhibitor 15.4.
`Cc1ccc(S(=O)(=O)Nc2cccc3cccnc23)c([N+](=O)[O-])c1` gave IEC-6 tox 66.1*, KLF5 inhibitor -6.1 and IEC-6 tox confirm 47.3*.
`COc1cc(NC(=O)c2ccc([N+](=O)[O-])o2)ccc1NC(=O)c1ccco1` gave IEC-6 tox 100.1*, KLF5 inhibitor -14.8 and IEC-6 tox confirm 20.1.
